According to PubChem BioAssay (NCI):
“And” between values parts separate entries of the source, which are not always exact repeats. Equal values may be shown once. Compounds without any hit were thinned out: in the full panel of roughly 83,000, 20% have a hit.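 Interpretation: 100, growth as untreated; towards 0, rising growth inhibition; 0, no net growth; 0 to -100, cell death. Compounds scoring below 10 were considered active.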 The source made the active and inactive calls. Starred links: 1 amine or outer side, 2 acyl side, 3 side chain; linkers in the order of their positions; H or OH if unused. Positions of bridges follow the written chain, without caps; N, C: chain ends. Non-standard residues stand in square brackets, D forms with d. Residues, ends and D or L forms follow the SMILES beside them. Chains are numbered I, II in the order given. Actinocin(9to1) = Cc1c2oc3c(C)ccc(C(=O)[*:1])c3nc-2c(C(=O)[*:2])c(N)c1=O; aThr = C[C@H](O)[C@H](N)C(=O)O; NMeV = CN[C@H](C(=O)O)C(C)C; Sar = CNCC(=O)O

Test system: NCI-H23 lung
Test: NCI-60 one-dose screen, 48 h (100 = growth as untreated, 0 = no growth, -100 = all killed)
Settings: 0.0025 µM
Description: Growth inhibition of the NCI-H23 human Non-Small Cell Lung tumor cell line is measured as a screen for anti-cancer activity. Cells are grown in 96 well plates and exposed to the test compound for 48 hours. Compounds are tested at a single concentration, which is 10^-5 M for most compounds. The reported endpoint is percent growth (GI% or GIPRCNT), where numbers from 0 - 100% represent growth inhibition, and numbers from -100% - 0 represent cell death. For example, a value of 40 represents 60% growth inhibition. A value of 0 means no net growth occurred over the course of the experiment. A value of -40 indicates 40% of cells at the beginning of the experiment died by the end of the experiment. A value of -100 means all cells are dead at the end of the experiment.
NCI-60 Human Tumor Cell Lines Screen was performed using the standard one-dose NCI protocol, which is described in more detail at https://dtp.cancer.gov/discovery_development/nci-60/default.htm.
Compounds with GIPRCNT values below 10 were considered active. Activity score was based on GIPRCNT using the following formula: […]
Score is 0 for GIPRCNT values of 100 or above, 50 for GIPRCNT values of 0, and 100 for GIPRCNT values of -100.

Structure (SMILES) | growth
Cc1c2oc3c(C)ccc(C(=O)N[C@@H]4C(=O)N[C@H](C(C)C)C(=O)N5CCC[C@H]5C(=O)N(C)CC(=O)N(C)[C@@H](C(C)C)C(=O)O[C@H]4C)c3nc-2c(C(=O)N[C@@H]2C(=O)N[C@H](C(C)C)C(=O)N3CCC[C@H]3C(=O)N(C)CC(=O)N(C)[C@@H](C(C)C)C(=O)O[C@H]2C)c(N)c1=O (I: [aThr][dV]P[Sar][NMeV] / II: [aThr][dV]P[Sar][NMeV]; ester I:1-I:C, II:1-II:C; linker I:N-II:N via Actinocin(9to1)) | 53.2% (inactive)

Same assay, conditions: 10 µM

Structure (SMILES) | growth
O=c1[nH]cc(F)c(=O)[nH]1 | 55% (inactive) and 55.2% (inactive)
Cc1cc(NCCCN(C)C)c2ccc3c(ccc4c(NCCCN(C)C)cc(C)nc43)c2n1 | -45.2% (active)
COc1cc(C(C)(C)C)cc(OC)c1C(O)(c1c(OC)cc(C(C)(C)C)cc1OC)c1c(OC)cc(C(C)(C)C)cc1OC | -51.2% (active)
CN(C)CCC(=O)c1c[nH]c2ccccc12 | 110% (inactive)
Nc1ccc2cc(Br)c3ccccc3c2c1 | 69.5% (inactive)
CSc1ccc2c(c1)C(N1CCN(C)CC1)Cc1ccccc1S2 (configuration not stated) | 56% (inactive)
CN1CCN(c2ccc3nc(-c4ccc5nc(-c6ccc(O)cc6)[nH]c5c4)[nH]c3c2)CC1 | 74% (inactive)
N#C/C(=C1C=C/C(=N\O)C(Cl)=C\1)c1ccccc1 | 82.8% (inactive)
O=C(/C(=C/c1ccccc1)CBr)c1ccccc1 | 73.1% (inactive)
CCCCCCCCCCCCCCCCCN | 106% (inactive)
S=c1[nH]nc(Cc2ccccc2)c(=S)[nH]1 | 92.5% (inactive)
BrC/C=C/C[P+](c1ccccc1)(c1ccccc1)c1ccccc1 | 84.2% (inactive)
Cc1c2oc3c(C)ccc(C(=O)N[C@@H]4C(=O)N[C@H](C(C)C)C(=O)N5CCC[C@H]5C(=O)N(C)CC(=O)N(C)[C@@H](C(C)C)C(=O)O[C@H]4C)c3nc-2c(C(=O)N[C@@H]2C(=O)N[C@H](C(C)C)C(=O)N3CCC[C@H]3C(=O)N(C)CC(=O)N(C)[C@@H](C(C)C)C(=O)O[C@H]2C)c(N)c1=O (I: [aThr][dV]P[Sar][NMeV] / II: [aThr][dV]P[Sar][NMeV]; ester I:1-I:C, II:1-II:C; linker I:N-II:N via Actinocin(9to1)) | -50.9% (active)
Cc1cnc(/C=N\NC(N)=S)c2cccc(N)c12 | 7.29% (active)

Same assay, conditions: 25 µM

Structure (SMILES) | growth
O=c1[nH]cc(F)c(=O)[nH]1 | 39% (inactive)

Same assay, conditions: 50 µM

Structure (SMILES) | growth
O=c1[nH]cc(F)c(=O)[nH]1 | 41.6% (inactive)
